Data: PubChem BioAssay AID2551 (National Center for Advancing Translational Sciences (NCATS), 2010)
Where “and” joins values, the source holds several entries; their conditions need not be identical. Identical values can stand only once. The whole screen tested about 310,000 compounds, of which about 17,000 (5.5%) were called active. Entries that show only a call come without a potency. Inconclusive results (about 11%) are left out. The call rests on the fitted dose curve; in most records, active means well fitted inhibition curve with a large enough effect; inconclusive means small, poorly fitted or top-dose-only effect, or effect the other way; inactive means no such curve, though single readings can be large or run the other way. The sample as a whole holds a higher share of actives than the screen did.

biological target: Nuclear receptor ROR-gamma (Mus musculus) (UniProt P51450); assay: qHTS for inhibitors of ROR gamma transcriptional activity; conditions: Drosophila S2 Gal4-RORgamma UAS-luciferase reporter, 20 h; series mostly up to 53.6 µM; further: nearly all actives have a fitted effect of over 60% in size
Text: NIH Molecular Libraries Probe Production Network [MLPCN] NIH Chemical Genomics Center [NCGC] MLPCN Grant: R03 DA026211-01 Assay Provider: Dan Littman, New York University Assay Overview: The retinoic acid-related orphan receptor (ROR) gamma is a transcription factor that has a central role in the differentiation of Th17 cells, a subset of T helper cells that secrete the inflammatory cytokines IL-17, IL-17F, and IL-22. Th17 cells have been implicated in graft versus host disease, autoimmune disease and asthma. ROR gamma is induced in naive T helper cells in the presence of TGF-beta combined with IL-6, IL-21, or IL-23, and thereafter directs the expression of the Th17 lineage cytokines. To study the mechanism of action of ROR gamma, an insect cell-based assay was screened. This Drosophila Schneider cell line was stably transfected with two vectors: a gene expressing a fusion of the Gal4 DNA binding domain and ROR gamma transactivation domain under the control of the metallothionine promoter and a Photinus luciferase reporter regulated by the Gal4 binding site enhancer, UAS. […] Small molecule inhibitors of ROR gamma activity are detected by a decrease in luciferase reporter activity.
Assay Protocol Summary: For screening, 600 cells in 4 uL/well were dispensed into white solid 1536-well plates (Grenier) using a solenoid-based dispenser. Following transfer of 23 nL compound or DMSO vehicle by a pin tool, the plates were incubated 1 hr at ambient temperature, and 1 uL/well copper sulfate (700 uM final concentration) was added. The plates were centrifuged 15 s at 1000 RPM and incubated 20 hr at ambient temperature. After addition of 1.5 uL Photinus luciferase detection reagent, the plates were incubated 10 min at ambient temperature and then read by an ViewLux (Perkin Elmer) to detect luminescence. Keywords: NIH Roadmap, MLPCN, MLI, MLSMR, qHTS, NCGC, qHTS, nuclear hormone receptor, retinoic acid-related orphan receptor, ROR gamma
Potency means the concentration at half of the fitted maximal effect.

Chain of Nuclear receptor ROR-gamma (Mus musculus) (P51450 whole entry, looked up, the tested form may be a part): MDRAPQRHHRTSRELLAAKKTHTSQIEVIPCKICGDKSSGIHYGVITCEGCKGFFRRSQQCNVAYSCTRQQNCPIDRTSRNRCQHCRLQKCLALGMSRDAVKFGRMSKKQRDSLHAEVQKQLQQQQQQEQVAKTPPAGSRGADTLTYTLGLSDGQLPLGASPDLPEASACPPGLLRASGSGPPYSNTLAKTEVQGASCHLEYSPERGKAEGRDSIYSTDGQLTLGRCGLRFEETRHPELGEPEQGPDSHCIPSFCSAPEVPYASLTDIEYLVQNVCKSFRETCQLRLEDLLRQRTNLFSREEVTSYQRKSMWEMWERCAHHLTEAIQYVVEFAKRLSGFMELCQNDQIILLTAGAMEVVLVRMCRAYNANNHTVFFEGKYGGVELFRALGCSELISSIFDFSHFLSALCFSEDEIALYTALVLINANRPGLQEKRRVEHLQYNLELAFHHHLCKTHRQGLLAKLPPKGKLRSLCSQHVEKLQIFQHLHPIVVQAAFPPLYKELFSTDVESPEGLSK

Structure (SMILES)	Potency
COc1ccc(Cl)cc1NS(=O)(=O)c1cccc(C(=O)NCC2CCCO2)c1 (stereo not drawn)	inactive
Cc1ccc(C(=O)NCCNC(=O)c2cnccn2)cc1	inactive
CCOc1ccc(N(CC)S(=O)(=O)c2cccc3nsnc23)cc1	inactive
C/C(CC(C)C)=N\Oc1nc(C)cc(C)n1	6.31 µM (active)
S=c1nc(C23CC4CC(CC(C4)C2)C3)nc2sccn12	7.94 µM (active)
CCOC(=O)c1ccc(NC(=O)c2nc[nH]c2C(=O)N[C@@H](CCCCNC(=O)OC(C)(C)C)C(=O)OC(C)(C)C)cc1	11.2 µM (active)
O=C(NCCc1ccccc1Cl)C1CCC(=O)N(CCCc2ccccc2)C1 (stereo not drawn)	inactive
Cc1ccc2c(c1)N(CC(=O)N1CCC(C)CC1)C(=O)c1cccnc1O2	inactive
C=CCc1ccccc1OCC(O)CN1CCN(CCO)CC1 (stereo not drawn)	inactive
Cc1nnc(N/N=C/C2CC=CCC2)[nH]c1=O (stereo not drawn)	11.2 µM (active)
COc1ccc(/C=N/NC(=O)c2ccncc2)cc1CN1CCCc2ccccc21	11.2 µM (active)
Cc1cc2[nH]ncc2cc1NC(=S)NC(=O)c1ccccc1	inactive
Cn1nnnc1SCC(=O)NNC(=O)c1ccc(Br)cc1	inactive
COc1ccc(C(=O)CC(=O)c2ccc(C)cc2)c(O)c1	10 µM (active)
COc1ccc(CC(=O)N2N=C(C)CC2(O)C(F)(F)F)cc1 (stereo not drawn)	7.94 µM (active)
CCC(C)[C@H](NC(=O)N1c2ccccc2NC(=O)[C@@H]1C(C)C)C(=O)N[C@@H](Cc1ccccc1)C(=O)O (stereo partly drawn)	inactive
CCc1ccc(NC(=O)Cn2nnc(C(=O)NCc3ccc4c(c3)OCO4)c2N)cc1	inactive
Cc1ccc(Nc2nc(-c3ccc(O)cc3O)cs2)nc1	8.91 µM (active)
CCCCSc1nnc(-c2ccc(NC(=O)CC)cc2)n1C	inactive
COc1ccc(CNC(=O)c2ccc3oc(C(C)C)nc3c2)cc1	inactive
COC(=O)c1ccccc1NC(=O)CSc1nc2c(c(=O)[nH]1)CCC2	inactive
O=C(Nc1ccnc(-c2ccncc2)n1)c1cccs1	inactive
CC(C)(C)Nc1c(-c2cccs2)nc2ccccn12	6.31 µM (active)

Structure (SMILES)	Potency
Cc1nn2c(=O)cc(COC(=O)c3ccc(NC(=O)C(C)(C)C)cc3)nc2s1	inactive
O=C(c1c(F)cccc1Cl)N1CCN(c2ccccn2)CC1	inactive
Cc1ccc(C(=O)Cn2cccn2)cc1	inactive
COc1ccc(/C=N/NC(=O)c2ccccc2)cc1OS(=O)(=O)c1ccccc1	inactive
Cc1c(Cl)cccc1NC(=S)NCc1ccc2c(c1)OCO2	7.08 µM (active)
C/C=C/C(=O)OCc1csc(CC(=O)Nc2ccccc2C)n1	inactive
COc1ccc(OCC(=O)Nc2ccc(N3CCC(C)CC3)cc2)cc1	inactive
COc1ccc(O)c(C=Nc2cc(C)on2)c1	inactive
COc1ccccc1N1CCN(S(=O)(=O)c2ccc(Cl)cc2)CC1	inactive
O=C(c1ccccc1)c1ccc(C(=O)N2CCN(c3ccccc3)CC2)cc1	inactive
O=C(Nc1nnc(C2=COCCO2)o1)c1ccc([N+](=O)[O-])s1	2.82 µM (active)
COc1cccc(C2CC(c3cccs3)=NN2C(=O)CSC2=NCCS2)c1OC (stereo not drawn)	inactive
COCCNC(=O)c1ccc(Cn2c(SCC(=O)NCC3CCCO3)nc3ccc(Br)cc3c2=O)cc1 (stereo not drawn)	inactive
CC(Sc1nnc2c(n1)C1CCC2(C)C1(C)C)C(=O)Nc1ccccc1 (stereo not drawn)	inactive
CCOC(=O)c1c(NC(=O)CCC(=O)NCc2ccco2)sc2c1CCCC2	inactive
COc1ccc(OCC(=O)Nc2ccc(NC(=O)c3ccco3)c(C)c2)cc1	inactive
Cc1cccc(C(=O)Nc2nnc(S(=O)(=O)N3CCCCCC3)s2)c1	inactive
O=C(c1ccc(Cl)cc1)N1N=C(c2ccccn2)CC1(O)C(F)(F)F (stereo not drawn)	1.41 µM (active)
COc1ccc2nc(SCC(=O)Nc3c(C)cc(C)cc3C)[nH]c2c1	inactive
CCOC(=O)c1c(NC(=O)CSc2nnc(C)c(=O)[nH]2)sc2c1CCC2	inactive
O=[N+]([O-])c1ccccc1S(=O)(=O)Nc1cccc2cccnc12	501 nM (active) and 708 nM (active)
O=S(=O)(O)c1nc2ccccc2n1Cc1ccc(Cl)cc1	inactive
CCCCCC1CC(COc2ccccc2)OC1=O (stereo not drawn)	inactive

Structure (SMILES)	Potency
Cc1cccc(NC(=O)C2CCN(C(=O)NC3CCCCC3)CC2)c1	inactive
CCCCCCCCn1c2c(c(=N)c3c1CCC3)CCCC2	0.708 µM (active)
Cc1ccccc1NC(=O)Nc1ccccc1N1CCCCC1	inactive
Cc1onc(-c2ccccc2)c1C(=O)N1CCOCC1	inactive
COc1ccc(/C=N/NC(=O)Nc2ccc3nsnc3c2)c(OC)c1	inactive
CCOc1c(Cl)cc(/C=N/O)cc1OC	inactive
CCNc1ncc2ncc(=O)n(Cc3cccc(OC)c3)c2n1	12.6 µM (active)
CCOC(=O)c1sc(NC(=O)c2cc(S(=O)(=O)N3CCOCC3)ccc2C)nc1C	inactive
Cc1ccc(/C=N/NC(=O)Cn2ccc(C(F)(F)F)n2)o1	inactive
CCN1CCCC1CNC(=O)c1cc2cc(OC)c(OC)cc2[nH]1 (stereo not drawn)	inactive
O=C1CCC(C(=O)Nc2ccc(OC(F)F)cc2)N1 (stereo not drawn)	inactive
CCOC(=O)[C@H]1[C@H]2COc3cc(OC)ccc3[C@@H]2N2C(=O)N(c3ccc(Br)cc3)C(=O)[C@@]12C	inactive
CCOC(=O)C1=C(c2ccc(OC)cc2)C(=O)c2ccccc2C1=O	6.31 µM (active)
COc1ccc(CNc2nccs2)cc1	inactive
CCN(CC(=O)N1CCCC1)S(=O)(=O)c1ccc(F)cc1	inactive
COc1cccc2cc(C(=O)NCc3ccc(C)cc3)c(=N)oc12	inactive
COc1ccc(-c2cn[nH]c2-c2ccc(OC)cc2)cc1	inactive
CCOC(=O)CSc1nnc(-c2ccncc2)o1	inactive
CCOC(=O)c1c(-c2ccccc2)oc2cc(Br)c(O)c(C=O)c12	inactive
Cc1nonc1NC(=O)c1oc2ccccc2c1C	inactive
O=C(O)c1ccc2c(c1)C(=O)N(NC(=O)c1ccc(O)cc1)C2=O	11.2 µM (active)
O=C(CCC1CCN(C(=O)c2cccc(Cl)c2F)CC1)Nc1ccccc1	inactive
CN(Cc1nc2ccccc2c(=O)[nH]1)Cc1cc(=O)oc2ccc3ccccc3c12	inactive

Structure (SMILES)	Potency
CCc1nnc(NS(=O)(=O)c2ccc(NC(=S)NC(=O)/C=C/c3cccs3)cc2)s1	inactive
Cc1csc(NC(=O)Nc2ccccc2[N+](=O)[O-])n1	inactive
Cc1ccc(Sc2cc(C(=O)c3ccccc3C(=O)O)ccc2[N+](=O)[O-])cc1	inactive
Cc1nc(CN(C)C(=O)CC2C(=O)NCCN2Cc2ccc(F)cc2)cs1 (stereo not drawn)	inactive
COc1ccc([N+](=O)[O-])cc1NCC(=O)c1ccc(C)cc1	inactive
CC(C)c1ccc(NC(=S)NNc2ccc(Cl)c(C(=O)O)c2)cc1	inactive
Cc1cnc(CN(C)C(=O)C2CCC(=O)N(CCc3cccc(F)c3)C2)[nH]1 (stereo not drawn)	inactive
COCCCNC(=O)c1c(F)c(F)c(F)c(F)c1F	inactive
COc1cc2c(cc1OC)CN(CC(=O)Nc1ccc(F)cc1)CC2	inactive
CN1CCN(Cc2c(C(=O)N3CCc4ccccc4C3)nc3ccc(Cl)cn23)CC1	inactive
COc1ccc2oc(C(=O)NCc3ccco3)c(C)c2c1	inactive
O=C(N/N=C/c1ccccc1O)/C(=C/c1ccccc1)CCO	1.12 µM (active)
N#C/C(C(=S)Nc1ccccc1)=C1/NN=C(N2CCOCC2)N1c1ccccc1	1.26 µM (active)
COc1ccc(NC(=O)c2nc(-n3nc(C)cc3C)ccc2Cl)cc1Cl	inactive
Cc1ccc(C(=O)NCC(=O)NCc2cc(=O)n(C)c(=O)n2C)cc1	inactive
Cc1cccc(OCC(O)Cn2c(N3CCCCC3)nc3c2c(=O)[nH]c(=O)n3C)c1 (stereo not drawn)	inactive
CCc1nc2ccccc2n(CCOCCOCCn2c(=O)c(CC)nc3ccccc32)c1=O	inactive
CCN1CCN(CCNC(=O)c2ccc3c(c2)NC(=O)/C(=C\c2ccc(OC)c(OC)c2)S3)CC1	inactive
O=C(COc1ccc(-n2cnnn2)cc1)Nc1ccccc1Cl	inactive
Cc1ccccc1NC(=S)Nc1cccc([N+](=O)[O-])c1	inactive
O=C(Nc1nc(-c2cccnc2)cs1)c1ccccc1F	inactive
CN(CCc1ccccn1)C(=O)c1ccc(OC2CCN(Cc3ccccn3)CC2)cc1	inactive
COc1cccc(NC(=O)C2C(c3ccccc3)C2(Cl)Cl)c1 (stereo not drawn)	inactive

Structure (SMILES)	Potency
CCCOC(=O)Nc1sc2c(c1C(=O)OCC)CCC2	inactive
Cc1ccc(N2C(=O)CN=C2Nc2nc(C)cc(C)n2)cc1	inactive
CN(C)/N=C/c1cc(Cl)cc([N+](=O)[O-])c1O	11.2 µM (active)
COc1ccc(CCOC(=O)CNC(=O)c2ccc(Cl)cc2Cl)cc1	inactive
Cn1nccc1C(=O)N1CCCC(C(=O)c2ccc(Oc3ccccc3)cc2)C1 (stereo not drawn)	inactive
COc1cccc(N(CC(=O)NC2CCCC2)C(=O)CCCC(=O)Nc2ccccn2)c1	inactive
O=C(C1CCCO1)N1CCN(C(=S)Nc2cccc(Cl)c2)CC1 (stereo not drawn)	inactive
CCOc1ccccc1NS(=O)(=O)c1cc2c3c(c1)C(C)C(=O)N3CCC2 (stereo not drawn)	inactive
O=C(O)c1ccc(N/N=C/c2ccc3ncccc3c2)cc1	0.398 µM (active)
CC(C)c1ccc(C2C(C(=O)c3ccco3)=C(O)C(=O)N2CC2CCCO2)cc1 (stereo not drawn)	inactive
CCCNC(=S)N1CCC(NC(=O)c2ccc(OC)cc2)CC1	inactive
O=C(/C=C/NNC(=O)c1cccc(Br)c1)c1ccccc1	inactive
COC(=O)CSc1nccc(-c2cccs2)n1	inactive
CCc1ccc(C(CNc2nc(C(F)(F)F)nc3ccccc23)N(C)C)cc1 (stereo not drawn)	inactive
O=C(Nc1cccc(-n2cnnn2)c1)c1cccnc1	inactive
O=C(Nc1cccc2cccnc12)c1cccc(Cl)c1	inactive
COc1ccccc1-c1nnc(SCC(=O)N2CC(C)CC(C)C2)o1 (stereo not drawn)	inactive
COC(=O)c1c(C)[nH]c(C(=O)NCCc2ccc(S(N)(=O)=O)cc2)c1C	inactive
O=C(N/N=C/c1cccc(O)c1)c1cc2c(ccc3ccccc32)o1	inactive
COc1ccc(-c2noc(C(C)NS(=O)(=O)c3ccc(NC(C)=O)cc3)n2)cc1 (stereo not drawn)	inactive
O=[N+]([O-])c1cccc2ncccc12	inactive
